Results taken from PubChem BioAssay (EPA / NIEHS).
Inconclusive results are not listed. Active and inactive are the calls of the source. Rule for the calls: active = hit-call score of the fitted dose curve at least 0.9, where 1 is the maximum; inconclusive = response in the unintended direction; inactive = score below 0.9.

What was measured:
[1] = target: bovine Estrogen Receptor (ER), ESR1 (gene 407238) (UniProt P49884); experiment: NVS_NR_bER: NovaScreen (NVS) Nuclear Receptor Binding Assay for bovine Estrogen Receptor (ER) (AID 2283345);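 note: actives lower the bound radioligand count which means they displace the ER ligand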
Method in brief: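 Displacement of a radioligand from estrogen receptor in bovine uterine membrane preparations; scintillation signal taken at 18 hours, DMSO as baseline. Single-concentration duplicates (25 uM) preceded concentration-response follow-up of actives.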

[2] = target: Estrogen receptor (Homo sapiens) (UniProt P03372); experiment: NVS_NR_hER: NovaScreen (NVS) Nuclear Receptor Binding Assay for human Estrogen Receptor (ER) (AID 2283348)
Method in brief: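 Scintillation signal from bound radioligand was measured 18 hours after chemical addition to cell-free MCF7 protein extracts, with DMSO as baseline. Activity was scored as signal loss; compounds ran first at 25 uM in duplicate.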

[3] = target: Estrogen receptor (Homo sapiens) (UniProt P03372); experiment: OT_ER_ERaERa_1440: Odyssey Thera (OT) 24-hour HEK293T Protein-Complementation Assay for Estrogen Receptor-alpha/-alpha Homodimer (AID 2283349);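 note: hits raise fluorescence above DMSO for agonists and antagonists alike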
Method in brief: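 Protein-fragment complementation between two human ERα ligand-binding domains (aa 310-547) in stably transfected HEK293T cells was monitored after 24 h treatment, using fluorescence intensity relative to vehicle controls.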

[4] = target: chimpanzee Androgen Receptor (AR), AR (gene 747460) (UniProt O97775); experiment: NVS_NR_cAR: NovaScreen (NVS) Nuclear Receptor Binding Assay for chimpanzee Androgen Receptor (AR) (AID 2283346);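 note: radioligand displacement from AR measured by scintillation counting in a cell-free assay; a loss of bound radioligand signal versus DMSO counts as binding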
Method in brief: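 Cell-free competition binding with insect-cell (Sf9/Sf21) extracted chimpanzee AR; scintillation signal from lysate at 72 h. Screened in duplicate at 25 uM, then concentration-response for actives; fitting relative to DMSO.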

Sequence of bovine Estrogen Receptor (ER), ESR1 (gene 407238) (P49884 whole entry, looked up): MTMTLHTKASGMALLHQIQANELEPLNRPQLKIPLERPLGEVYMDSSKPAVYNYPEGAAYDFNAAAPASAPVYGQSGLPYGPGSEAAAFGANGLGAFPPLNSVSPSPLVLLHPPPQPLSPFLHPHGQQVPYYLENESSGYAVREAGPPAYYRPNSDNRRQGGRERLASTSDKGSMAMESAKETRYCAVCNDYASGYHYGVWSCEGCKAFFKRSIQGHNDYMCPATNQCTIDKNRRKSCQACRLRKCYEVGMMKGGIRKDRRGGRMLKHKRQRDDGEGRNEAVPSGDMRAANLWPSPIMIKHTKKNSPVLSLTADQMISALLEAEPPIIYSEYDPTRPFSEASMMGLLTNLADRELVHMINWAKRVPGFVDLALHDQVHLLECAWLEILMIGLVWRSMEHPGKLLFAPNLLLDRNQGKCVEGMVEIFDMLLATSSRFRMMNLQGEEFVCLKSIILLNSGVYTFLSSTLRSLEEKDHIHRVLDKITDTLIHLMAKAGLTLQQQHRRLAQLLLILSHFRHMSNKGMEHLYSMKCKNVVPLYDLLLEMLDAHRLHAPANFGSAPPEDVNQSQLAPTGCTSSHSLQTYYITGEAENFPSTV
Sequence of Estrogen receptor (Homo sapiens) (P03372 whole entry, looked up, the tested form may be a part): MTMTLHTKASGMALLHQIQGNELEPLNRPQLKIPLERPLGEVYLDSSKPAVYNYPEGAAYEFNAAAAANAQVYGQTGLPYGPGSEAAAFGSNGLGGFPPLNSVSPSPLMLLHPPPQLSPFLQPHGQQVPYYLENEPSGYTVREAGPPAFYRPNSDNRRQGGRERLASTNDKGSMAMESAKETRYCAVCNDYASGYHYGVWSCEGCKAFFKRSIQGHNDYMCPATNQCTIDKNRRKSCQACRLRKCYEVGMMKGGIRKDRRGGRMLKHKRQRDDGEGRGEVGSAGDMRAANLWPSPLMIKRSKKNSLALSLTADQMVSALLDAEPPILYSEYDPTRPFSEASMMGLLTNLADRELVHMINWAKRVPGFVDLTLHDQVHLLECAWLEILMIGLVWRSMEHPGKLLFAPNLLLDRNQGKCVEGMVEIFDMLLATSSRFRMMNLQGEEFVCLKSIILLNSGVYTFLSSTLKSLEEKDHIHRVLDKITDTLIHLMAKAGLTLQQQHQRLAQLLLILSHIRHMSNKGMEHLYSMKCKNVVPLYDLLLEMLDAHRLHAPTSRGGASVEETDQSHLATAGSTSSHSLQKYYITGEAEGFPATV
Sequence of chimpanzee Androgen Receptor (AR), AR (gene 747460) (O97775 whole entry, looked up): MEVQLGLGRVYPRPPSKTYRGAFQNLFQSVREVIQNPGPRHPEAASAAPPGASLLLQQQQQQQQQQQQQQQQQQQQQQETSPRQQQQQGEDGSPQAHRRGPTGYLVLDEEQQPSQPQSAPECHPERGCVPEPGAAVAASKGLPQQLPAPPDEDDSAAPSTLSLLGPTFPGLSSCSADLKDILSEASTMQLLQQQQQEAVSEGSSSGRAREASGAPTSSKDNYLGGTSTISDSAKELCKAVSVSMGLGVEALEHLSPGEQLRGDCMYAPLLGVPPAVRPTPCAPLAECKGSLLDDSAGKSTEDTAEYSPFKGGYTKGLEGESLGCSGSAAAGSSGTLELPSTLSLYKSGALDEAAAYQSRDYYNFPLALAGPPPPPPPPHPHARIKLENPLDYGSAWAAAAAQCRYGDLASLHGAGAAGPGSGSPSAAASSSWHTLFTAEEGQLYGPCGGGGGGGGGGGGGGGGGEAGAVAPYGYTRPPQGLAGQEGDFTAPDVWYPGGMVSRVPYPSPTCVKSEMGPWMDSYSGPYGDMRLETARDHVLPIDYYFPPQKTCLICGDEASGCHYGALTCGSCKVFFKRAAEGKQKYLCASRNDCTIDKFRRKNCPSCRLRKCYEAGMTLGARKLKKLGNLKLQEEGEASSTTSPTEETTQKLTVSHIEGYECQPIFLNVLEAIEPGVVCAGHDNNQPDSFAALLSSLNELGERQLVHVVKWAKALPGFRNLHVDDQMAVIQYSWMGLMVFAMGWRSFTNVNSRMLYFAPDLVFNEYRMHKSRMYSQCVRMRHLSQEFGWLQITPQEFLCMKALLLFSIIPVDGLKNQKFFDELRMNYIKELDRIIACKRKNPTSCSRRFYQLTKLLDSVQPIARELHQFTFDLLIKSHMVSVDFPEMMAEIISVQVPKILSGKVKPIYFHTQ

In the case of `c1ccc(Nc2cccc3ccccc23)cc1`, the outcome [1] is reported as “inactive”, the outcome [2] is reported as “inactive” and the AC50 [3] is reported as 63.1 µM (active).
For `CC(C)c1cc(C(C)C)cc(C(C)C)c1`, the outcome [4] was “inactive” and the outcome [3] was “inactive”.
With `CCCCOC(=O)CCC(C)=O` the outcome [2] was “inactive”.
In the case of `CC(C)=CCCC(C)=CC#N`, the outcome [1] is reported as “inactive”, the outcome [2] is reported as “inactive” and the outcome [3] is reported as “inactive”.
`C=C[Si](OCCOC)(OCCOC)OCCOC` was tested, and the outcome [1] was “inactive”, the outcome [4] was “inactive” and the outcome [3] was “inactive”.
With `CCCCCCCCCCCCc1ccc(O)cc1` the AC50 [1] was 10.7 µM (active) and the AC50 [2] was 11 µM (active).
For `CC1(C)[C@@H]2CC[C@@]1(C)C(=O)C2`, the outcome [3] was “inactive”.
`N=C1C=CC(=C(c2ccc(N)cc2)c2ccc(N)cc2)C=C1` was tested, and the outcome [2] was “inactive”.
For `Oc1ccccc1Cc1ccccc1O`, the AC50 [4] was 25 µM (active), the outcome [2] was “inactive” and the outcome [3] was “inactive”.
In the case of `Nc1ccc(O)c([N+](=O)[O-])c1`, the outcome [1] is reported as “inactive” and the outcome [2] is reported as “inactive”.
With `CCCCCCCCCCCCCCCCCCOS(=O)(=O)O` the outcome [1] was “inactive”, the outcome [2] was “inactive” and the outcome [3] was “inactive”.
In the case of `CCC1COC(=O)O1` (stereo not given), the outcome [3] is reported as “inactive”.
`C=CC(=O)OCC(C)OCC(C)OCC(C)OC(=O)C=C` (stereo not given) was tested, and the outcome [1] was “inactive”, the AC50 [4] was 6.29 µM (active) and the outcome [2] was “inactive”.
In the case of `CC(C)c1ccc(O)c(C(C)C)c1`, the outcome [1] is reported as “inactive”, the outcome [2] is reported as “inactive” and the outcome [3] is reported as “inactive”.
With `O=S(=O)(O)c1ccc(Nc2nc(Nc3ccc(C=Cc4ccc(Nc5nc(Nc6ccc(S(=O)(=O)O)cc6)nc(N(CCO)CCO)n5)cc4S(=O)(=O)O)c(S(=O)(=O)O)c3)nc(N(CCO)CCO)n2)cc1` the outcome [1] was “inactive” and the outcome [2] was “inactive”.
For `N#Cc1ccc(C2CCCc3cncn32)cc1` (stereo not given), the outcome [1] was “inactive”, the AC50 [2] was 4.33 µM (active) and the outcome [3] was “inactive”.
`CCCCCCCCCCCC(=O)N(C)CC(=O)O` was tested, and the outcome [2] was “inactive” and the outcome [3] was “inactive”.
For `CC(=O)OCc1ccccc1`, the outcome [1] was “inactive”, the outcome [2] was “inactive” and the outcome [3] was “inactive”.
`COc1ccc(-c2coc3cc(O)cc(O)c3c2=O)cc1` was tested, and the AC50 [1] was 14.6 µM (active), the AC50 [2] was 0.642 µM (active) and the AC50 [3] was 13.7 µM (active).
`C[Si](C)(C)N[Si](C)(C)C` was tested, and the outcome [1] was “inactive”, the outcome [2] was “inactive” and the outcome [3] was “inactive”.
For `O=C(O)/C=C/c1ccccc1`, the AC50 [3] was 34.2 µM (active).
In the case of `CC(C)(C)C1CCC(=O)CC1`, the AC50 [1] is reported as 25 µM (active) and the outcome [3] is reported as “inactive”.
With `O=C(Nc1ccccc1)c1cc(Cl)ccc1O` the outcome [1] was “inactive”, the outcome [2] was “inactive” and the outcome [3] was “inactive”.
With `O=C(O)C1CCC(C(=O)O)CC1` (stereo not given) the outcome [1] was “inactive” and the outcome [3] was “inactive”.
`O=C(OCCc1ccccc1)c1ccccc1` was tested, and the outcome [3] was “inactive”.
For `CC1(C)CC(O)CC(C)(C)N1[O]`, the outcome [4] was “inactive”.
`CC(C)(c1ccccc1)c1ccc(Nc2ccc(C(C)(C)c3ccccc3)cc2)cc1` was tested, and the outcome [1] was “inactive”, the outcome [2] was “inactive” and the outcome [3] was “inactive”.
`NC(=O)Nc1ccccc1` was tested, and the outcome [3] was “inactive”.
`CO[Si](C)(C)OC` was tested, and the outcome [2] was “inactive” and the outcome [3] was “inactive”.
For `CCCCCC[C@@H](O)C/C=C\CCCCCCCC(=O)OCC(O)CO` (stereo not given in full), the outcome [4] was “inactive” and the outcome [3] was “inactive”.
In the case of `C=CC(=O)OCCCCCCOC(=O)C=C`, the outcome [1] is reported as “inactive” and the outcome [2] is reported as “inactive”.
For `CCC[Si](OC)(OC)OC`, the outcome [3] was “inactive”.
For `CN(C)c1ccc2nc3ccc(=[N+](C)C)cc-3sc2c1`, the AC50 [4] was 11.2 µM (active) and the outcome [3] was “inactive”.
